Data from the supplement of paper PMC8975748.
Structures can show the parent of a compound that is named as a salt.

What follows are compounds tested on Saccharomyces cerevisiae BY4741 SeMeCo community (assay: z-score of subpopulation abundance vs DMSO median, subpopulation auxotrophic for L; higher = larger share of this subpopulation than in DMSO controls). Settings: 10 µM; 24 h; SM minimal medium; subpopulation (auxotrophy): L.
How it was run: (§1)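 A Saccharomyces cerevisiae BY4741 community carried four plasmids, each restoring one auxotrophy and encoding a distinct fluorescent protein. It was pre-grown overnight to OD600 1.0, diluted to 0.3, and 70 µl was added to 384-well plates acoustically predosed with library drugs (10 µM final), then grown 24 h in minimal SM medium. Cells were paraformaldehyde-fixed and imaged by automated confocal microscopy, with single-auxotroph fluorescent strains setting thresholds and autofluorescence correction. Each subpopulation's abundance was scored as a z-score against the vehicle-well median.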

| SMILES | z-score of subpopulation abundance |
| --- | --- |
| c1ccc(-c2ccc(C(c3ccccc3)n3ccnc3)cc2)cc1 (centres undefined) [Bifonazole] | -1.29 |
| CO/N=C(\C(=O)N[C@@H]1C(=O)N2C(C(=O)O)=CCS[C@H]12)c1csc(N)n1 [Ceftizoxime] | -0.19 |
| CN(C)[C@@H]1C(=O)C(C(N)=O)=C(O)[C@@]2(O)C(=O)C3=C(O)c4c(O)ccc(Cl)c4[C@@H](O)[C@H]3C[C@@H]12 [Demeclocycline HCl] | -0.08 |
| C#C[C@]1(O)CC[C@H]2[C@@H]3CCC4=Cc5oncc5C[C@]4(C)[C@H]3CC[C@@]21C [Danazol] | -0.15 |
| Nc1c(Br)cc(Br)cc1CN[C@H]1CC[C@H](O)CC1 [Ambroxol HCl] | -1.26 |
| CCOC(=O)c1ccc(N)cc1 [Benzocaine] | -0.13 |
| O=C1c2c(O)ccc(O)c2C(=O)c2c(NCCNCCO)ccc(NCCNCCO)c21 [Mitoxantrone 2HCl] | 5.53 |
| c1ccc2[nH]c(-c3cscn3)nc2c1 [Thiabendazole] | -0.23 |
| C[C@@H](O)[C@H]1C(=O)N2C(C(=O)[O-])=C(SC3Cn4cnc[n+]4C3)[C@H](C)[C@H]12 (some centres undefined) [Biapenem] | -0.66 |

Each compound was assayed on Saccharomyces cerevisiae BY4741 SeMeCo community (assay: z-score of subpopulation abundance vs DMSO median, subpopulation auxotrophic for U; higher = larger share of this subpopulation than in DMSO controls). Settings: 10 µM; 24 h; SM minimal medium; subpopulation (auxotrophy): U.
How it was run: as §1

| SMILES | z-score of subpopulation abundance |
| --- | --- |
| O=C(Cn1cnnn1)N[C@@H]1C(=O)N2C(C(=O)O)=C(CSc3nncs3)CS[C@H]12 [Ceftezole] | 0.9 |
| O=C(NCCN1CCOCC1)c1ccc(Cl)cc1 | -0.52 |
| C=C[C@]1(C)C[C@@H](OC(=O)CSC(C)(C)CNC(=O)[C@H](N)C(C)C)[C@]2(C)[C@H](C)CC[C@]3(CCC(=O)[C@H]32)[C@@H](C)[C@@H]1O [Valnemulin HCl] | 0.15 |
| CN1CCN(CCCN2c3ccccc3Sc3ccc(C(F)(F)F)cc32)CC1 [Trifluoperazine 2HCl] | 0.38 |
| CCCCCCCCN=c1ccn(CCCCCCCCCCn2ccc(=NCCCCCCCC)cc2)cc1 [Octenidine Dihydrochloride] | 2.6 |
| CC1(C)S[C@@H]2[C@H](NC(=O)Cc3ccccc3)C(=O)N2[C@H]1C(=O)O [Penicillin G Sodium] | 0.06 |
| CC(C)[C@H]1CC[C@H](C(=O)N[C@H](Cc2ccccc2)C(=O)O)CC1 [Nateglinide] | -0.59 |
| Nc1ccc(S(=O)(=O)NC(=O)c2ccccc2)cc1 [Sulfabenzamide] | -0.51 |
| COc1ccc(C(=O)NCc2ccc(OCCN(C)C)cc2)cc1OC [Itopride hydrochloride] | -0.45 |
| CC(C)N1CCN(c2ccc(OCC3COC(Cn4cncn4)(c4ccc(Cl)cc4Cl)O3)cc2)CC1 (centres undefined) [Terconazole] | -0.27 |
| COc1cc([C@@H]2c3cc4c(cc3[C@@H](O[C@@H]3O[C@@H]5CO[C@@H](c6cccs6)O[C@H]5[C@H](O)[C@H]3O)[C@H]3COC(=O)[C@H]23)OCO4)cc(OC)c1O [Teniposide] | 0.19 |
| COc1ccc2c(c1)c(CC(=O)O)c(C)n2C(=O)c1ccc(Cl)cc1 [Indomethacin] | 0.52 |
| N[C@@H](CCC(=O)O)C(=O)O [(S)-Glutamic acid] | 0.05 |
| CC1(C)S[C@@H]2[C@H](NC(=O)Cc3ccccc3)C(=O)N2[C@H]1C(=O)O [Benzylpenicillin potassium] | 0.62 |
| NC(=O)c1cnccn1 [Pyrazinamide] | 1.27 |
| Cc1nnc(NS(=O)(=O)c2ccc(N)cc2)s1 [Sulfamethizole] | -0.15 |
| CCC[C@@H]1C[C@@H](C(=O)N[C@@H]([C@H]2O[C@H](SC)[C@H](OP(=O)(O)O)[C@@H](O)[C@H]2O)[C@H](C)Cl)N(C)C1 [Clindamycin Phosphate] | 0.48 |
| CN[C@@H]1[C@H](O[C@H]2[C@H](O[C@H]3[C@H](O)[C@@H](O)[C@H](N=C(N)N)[C@@H](O)[C@@H]3N=C(N)N)O[C@@H](C)[C@]2(O)C=O)O[C@@H](CO)[C@H](O)[C@H]1O [Streptomycin sulfate] | 1.16 |
| O=c1[nH]cnc2c1ncn2[C@@H]1O[C@H](CO)[C@@H](O)[C@H]1O [Isoprinosine] | -0.71 |
| C=C1c2cccc(O)c2C(O)=C2C(=O)[C@]3(O)C(O)=C(C(N)=O)C(=O)[C@@H](N(C)C)[C@@H]3[C@@H](O)[C@H]12 [Methacycline HCl] | -0.83 |
| COC(=O)C1=C(C)NC(C)=C(C(=O)OC)C1c1ccccc1[N+](=O)[O-] [Nifedipine] | 0.12 |
| Nc1ccc(S(=O)(=O)c2ccc(N)cc2)cc1 [Dapson] | 0.04 |
| NC(CO)(CO)CO [Trometamol] | 0.6 |
| Nc1nc(=O)[nH]cc1F [Flucytosine] | 0.5 |
| CO[C@@H]1[C@@H](O[C@@H]2O[C@H](C)[C@@H](O[C@H]3C[C@@](C)(O)[C@@H](O)[C@H](C)O3)[C@H](N(C)C)[C@H]2O)[C@@H](CC=O)C[C@@H](C)[C@@H](O[C@H]2CC[C@H](N(C)C)[C@@H](C)O2)/C=C/C=C/C[C@@H](C)OC(=O)C[C@H]1OC(C)=O [Acetylspiramycin (ASPM)] | -1.32 |
| C[C@]12CC[C@@H]3c4ccc(OS(=O)(=O)O)cc4CC[C@H]3[C@@H]1CCC2=O [Estropipate] | -0.01 |
| COc1ccnc(C[S+]([O-])c2nc3cc(-n4cccc4)ccc3[nH]2)c1C (centres undefined) [Ilaprazole sodium] | -1.54 |
| CN1C[C@@H]2C[C@H]1CN2c1cc2c(cc1F)c(=O)c(C(=O)O)cn2C1CC1 [Danofloxacin Mesylate] | 0.06 |
| c1ccc(-c2ccc(C(c3ccccc3)n3ccnc3)cc2)cc1 (centres undefined) [Bifonazole] | -0.36 |
| CN(C)[C@@H]1C(=O)C(C(N)=O)=C(O)[C@@]2(O)C(=O)C3=C(O)c4c(O)ccc(Cl)c4[C@@H](O)[C@H]3C[C@@H]12 [Demeclocycline HCl] | 0.03 |
